# HepG2 tox: HepG2 cytotoxicity, counter-screen for TGF-b inhibitors; HepG2 CAGA-GFP viability, ATP luminescence, 18 h; Potency, µM (series often up to 46.1 µM), without a hit: top-dose activity change, negative = cytotoxicity, most hits filed as cytotoxic; 0.76% of 410,000 active; AID 588856; further: potency means the concentration at half of the fitted maximal effect
#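 CellTiter-Glo luminescence gave cytotoxicity after 18 hours at 37 degrees C. The cells were HepG2 CAGA-GFP in 1% FBS DMEM, stimulated with 500 pg/mL TGF-beta after compound addition. %Activity was normalised to no-cell wells (complete cell-killing) and DMSO (no toxicity), and curves were fitted and classified.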
# TGFb inhibitor: inhibitors of TGF-b signaling. HepG2 CAGA-GFP TGF-b/SMAD3 reporter, GFP fluorescence, 18 h; TGF-beta stimulated, 500 pg/mL final. Potency, µM (top dose mostly 46.1 µM), for inactives: top-dose activity, negative = inhibition, most hits filed as inhibitors. 1.2% of 410,000 active. AID 588855; further: potency means the concentration at half of the fitted maximal effect; on the % scale 0 is the no-effect control and ±100 the full control effect; nearly all actives have a fitted effect of over 65% in size
#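 Per well, imaged GFP fluorescence of HEPG2 CAGA-GFP cells gives the signal; cells get compound, then TGF-beta (500 pg/mL final), 18 h at 37 degrees C; %Activity versus -TGF-beta and +DMSO controls.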
# DT40 TDP1 no CPT: qHTS for Inhibitors of human tyrosyl-DNA phosphodiesterase 1 (TDP1): qHTS in cells in absence of CPT; 15% of 420,000 active; DT40 Tdp1-/- hTDP1 cells, no CPT, ATP luminescence, 48 h; Potency, µM (highest dose often 46.2 µM), inactives show at the highest dose activity change, negative = growth inhibition, hits mostly inhibitors; further: potency means the concentration at half of the fitted maximal effect; on the % scale 0 is the no-effect control and ±100 the full control effect; nearly all actives have a fitted effect of over 55% in size
#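 Growth kinetics read by CellTiter-Glo luminescence after ≥48 hr at 37 °C. Cells: DT40 Tdp1-/- stably carrying human TDP1, 400 per well, compound exposure in the absence of CPT (DMSO vehicle).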
# TDP1 inh: inhibitors of human tyrosyl-DNA phosphodiesterase TDP1; 0.28% of 350,000 active; recombinant TDP1, AlphaScreen DNA substrate cleavage; Q9NUW8; AID 485290; Potency, µM (doses to about 130 µM), inactives show at the highest dose activity change, negative = inhibition, most hits filed as inhibitors; further: potency means the concentration at half of the fitted maximal effect; on the % scale 0 is the no-effect control and ±100 the full control effect; nearly all actives have a fitted effect of over 40% in size
# Target sequence (Q9NUW8 whole entry, looked up): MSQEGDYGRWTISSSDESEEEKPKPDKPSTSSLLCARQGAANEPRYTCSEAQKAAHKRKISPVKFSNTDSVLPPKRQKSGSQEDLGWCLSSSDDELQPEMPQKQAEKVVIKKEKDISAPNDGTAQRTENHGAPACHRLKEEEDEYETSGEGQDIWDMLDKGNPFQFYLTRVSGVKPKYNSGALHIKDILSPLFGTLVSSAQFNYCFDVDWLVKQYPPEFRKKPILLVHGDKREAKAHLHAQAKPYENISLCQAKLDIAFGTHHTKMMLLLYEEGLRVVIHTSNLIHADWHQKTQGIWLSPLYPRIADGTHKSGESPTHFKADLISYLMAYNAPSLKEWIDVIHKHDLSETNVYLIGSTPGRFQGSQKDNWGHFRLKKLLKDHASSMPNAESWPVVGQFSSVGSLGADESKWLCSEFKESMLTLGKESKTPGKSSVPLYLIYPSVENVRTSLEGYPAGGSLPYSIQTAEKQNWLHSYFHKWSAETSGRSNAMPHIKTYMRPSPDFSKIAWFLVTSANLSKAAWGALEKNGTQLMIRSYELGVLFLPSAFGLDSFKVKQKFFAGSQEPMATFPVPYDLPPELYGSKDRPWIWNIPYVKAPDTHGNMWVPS
#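 Here, a 5' biotin and 3' phosphotyrosine-FITC DNA oligonucleotide reports Tdp1 activity: intact substrate bridges AlphaScreen beads, while cleavage leaves a 3' phosphate and drops signal. All incubations at room temperature.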
# DT40 TDP1 CPT: growth inhibition of DT40 Tdp1-/-;hTDP1 cells with camptothecin (screen for TDP1 inhibitors). chicken DT40 Tdp1-/-;hTDP1 cells + 20 nM CPT, ATP luminescence, 48 h. Potency, µM (highest dose often 46.2 µM), for inactives: top-dose activity change, negative = growth inhibition, usual class: inhibitors. 12% of 420,000 active; further: potency means the concentration at half of the fitted maximal effect; on the % scale 0 is the no-effect control and ±100 the full control effect; nearly all actives have a fitted effect of over 55% in size
#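 Chicken DT40 Tdp1-/- cells complemented with human TDP1, 400 cells/well, exposed to compounds plus 20 nM camptothecin for at least 48 h at 37 C; viability read as ATP content by CellTiter-Glo luminescence.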
# IL1B secr inh: blocks inflammasome-driven IL-1 beta release | THP-1 LPS/ATP IL-1B secretion, AlphaLISA, 16 h; stronger effect = lower value | activity change, % at 57.5 µM | 4.7% of 360,000 active; in the data active means activity change below about -50%; inconclusive means mostly about -30% to -49%; further: on the % scale 0 is the no-effect control and ±100 the full control effect
#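 Secreted IL-1B measured by AlphaLISA bead assay after 16 h compound exposure of THP-1 cells; compounds (final up to 57.5 uM) added 1 h before LPS (250 ng/mL) and ATP (1.25 mM) stimulation; lower signal means less secretion.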
# Starred values were filed as active, the others as inactive; ? = inconclusive; / = no result given; ! = not active in a repeat; [ ] = another dose, or the depositor's remark. The list is not random: actives were taken first. Their share in the collection is about 18%. Unless noted, the call rests on the fitted dose curve; in most records, active means well fitted curve in the direction sought with a large enough effect; inconclusive means small, poorly fitted or top-dose-only effect, or another doubt; inactive means no such curve, though single readings can be large; an effect the other way counts as inactive or inconclusive.
SMILES,HepG2 tox,TGFb inhibitor,DT40 TDP1 no CPT,TDP1 inh,DT40 TDP1 CPT,IL1B secr inh
O=C(CN(Cc1ccco1)C(=O)CNS(=O)(=O)c1ccc(F)cc1)NCc1ccccc1,-4%,6%,-12%,/,-2%,-14
CN1CCN(CCCNC(=O)c2ccc(/C=C3\Sc4ccccc4N(Cc4ccc(F)cc4)C3=O)cc2)CC1,-132%,?,16µM*,5%,?,-77*
CCN(CCCNC(=O)c1cc2c(=O)n(C)c3ccccc3c2s1)Cc1ccccc1,-27%,19%,21µM*,-2%,15µM*,/
COc1ccccc1NC(=O)C(=O)Nc1ccc2c(c1)N(C(=O)C1CC1)CCC2,-8%,3%,?,/,-18%,4
O=C(O)CO.[NH2-].[NH2-].[Pt+2],/,/,-6%,/,6%,/
CCOc1ccc(CNc2ccc3c(c2)ncn3C)cc1,-18%,-1%,?,9%,-12%,-6
Cc1ccccc1-c1nc(NC2CCNCC2)c2ccccc2n1,/,/,12µM*,3%[56.1 µM],13µM*,/
CC(C)(C)CC(=O)N1CCC(c2nc3c(nnn3Cc3c(F)cccc3Cl)c(=O)[nH]2)CC1,-26%,-3%,?,3%,16µM*,-14
CCOc1ccccc1N1CC(c2nc3ccccc3n2CCOc2ccc(OC)cc2)CC1=O (stereo unspecified),13µM*,?,18µM*,5%,?,/
Cc1ccc(NC(=O)c2cccs2)cc1NC(=O)c1ccc(F)cc1,-6%,-1%,?,/,7%,-60*
CS(=O)(=O)N(Cc1ccccc1)c1ccccc1C(=O)O,4%,-4%,2%,0%,6%,3
CNC(=O)C1CC(=O)N(Cc2ccc(OC)c(OC)c2)C(=Nc2ccc(OC)cc2)S1 (stereo unspecified),4%,6%,-14%,2%,-6%,-28
COc1cccc(NC(=O)CN(C)C(=O)c2cccc(S(=O)(=O)N3CCN(c4ccc(F)cc4)CC3)c2)c1,-2%,?,16µM*,4%,16µM*,10
COC(=O)C1(Cc2ccccc2)C2c3cc(C(=O)N4CCCC4)n(Cc4ccc(OC(F)(F)F)cc4)c3CC2CN1C(=O)c1ccccc1 (stereo unspecified),/,/,/,19%,/,/
COc1ccc(OC)c(-c2cc(C(=O)Nc3c(C)nn(Cc4ccccc4)c3C)no2)c1,-18%,-24%,23µM*,6%,18µM*,?
Cc1cccc(NC(=O)Nc2cccc(C)n2)n1,-22%,1%,-3%,1%,4%,-1
COc1cccc(-c2cc(C(=O)N3CCN(Cc4ccc5c(c4)OCO5)CC3)on2)c1,-24%,2%,-11%,/,-18%,7
Cc1cccc(NC(=O)/C(C#N)=C/c2ccc[nH]2)c1C,-47%,3%,?,2%,12µM*,15
CC(C)OCCCn1c(SCc2cccc(Br)c2)nc2c(sc3ccccc32)c1=O,1%,-7%,-2%,-5%,13%,/
CN(C)c1ncc2nc(-c3ccc(F)cc3)c(=O)n(C)c2n1,/,/,5%,/,0%,/
COc1ccc(/C=C(\C#N)C(=O)N2CCOCC2)cc1Br,-12%,12%,-6%,1%,3%,-68*
CC(C)(C)S(=O)N1Cc2cc(=O)n(Cc3ccccc3)cc2[C@H]1CCO (stereo partly specified),-10%,0%,-2%,/,-4%,-17
CC1CCN(c2nnc(-n3cccc3CNc3cccc(F)c3)s2)CC1,-18%,?,?,0%,?,/
Cc1cccc(/C=C/c2onc(C)c2S(=O)(=O)N2CCC(C(=O)N3CCCCCC3)CC2)c1,-11%,?,23µM*,4%,?,?
CCOC(=O)C1CCCN(c2nc3c(S(=O)(=O)c4ccc(CC)cc4)nnn3c3ccsc23)C1 (stereo unspecified),4%,30%,?,-5%,?,/
SMILES,HepG2 tox,TGFb inhibitor,DT40 TDP1 no CPT,TDP1 inh,DT40 TDP1 CPT,IL1B secr inh
CN(C)S(=O)(=O)c1cccc(NC(=O)CCc2nc3sc4c(c3c(=O)[nH]2)CCCC4)c1,-15%,?,?,1%,16µM*,-12
NC(=S)N/N=C\c1c2ccccc2cc2ccccc12,-53%,-12%,?,5%,15µM*,-22
COc1ccc(OC)c2[nH]c(=O)c(CCNC(=O)c3ccc(S(=O)(=O)N4CCCC4)cc3)cc12,-13%,-21%,?,2%,?,6
Cc1cn(C2CC3OCC(NC(=O)C4CCCN4C(=O)OC(C)(C)C)C3O2)c(=O)[nH]c1=O (stereo unspecified),7%,-8%,/,4%,/,/
O=C(CN1CCN(S(=O)(=O)N2CCCCC2)CC1)Nc1cc(Cl)cc(Cl)c1,-21%,?,?,-6%,-25%,-65*
CCOC(=O)C(=CNc1cc(C)ccc1C)C(=O)OCC,-22%,0%,16µM*,-8%,?,-24
COc1ccc(-c2cc(C(F)(F)F)nc(S(=O)(=O)CCCC(=O)Nc3ccccc3C(F)(F)F)n2)cc1OC,-3%,2.8µM*,2.1µM*,3%,1.2µM*,/
COc1ccc(-c2nn(-c3ccccc3C)cc2CNCCc2cnc[nH]2)cc1F,-22%,3%,?,7%,?,-29
CCCc1nnc2c(N(C)S(=O)(=O)c3ccc(C)cc3)nc3ccccc3n12,2%,-3%,23µM*,-6%,?,2
O=C(CSc1nc2ccccc2s1)Nc1ccc(N2CCOCC2)c(Cl)c1,-7%,-29%,21µM*,4%,16µM*,-4
COc1cc(NC(=O)COc2cccc(C)c2C)ccc1NC(=O)c1ccco1,-13%,12%,?,-4%,-20%,-5
Cc1[nH]n(-c2ccccc2)c(=O)c1/C=C1/C=c2ccccc2=N1,-3%,6%,21µM*,5%,?,19
COc1ccc(-c2cc(C(F)(F)F)n3ncc(C(=O)NCC4CCCO4)c3n2)cc1 (stereo unspecified),-5%,-6%,?,1%,?,-4
COC(=O)[C@H]1O[C@@H](c2cc(OC)c(C)c(OC)c2OCc2ccccc2)[C@H](C)[C@@H]2O[C@]12C,/,/,/,6%,/,/
CCCCCCc1nc2ccccc2c(=O)n1NC(=O)c1c(O)c2c(n(CC(C)C)c1=O)CCCC2,-2%,-29%,3.3µM*,1%,4.6µM*,-13
Cc1ccc(O)c(/C=N/NC(=O)CN2CCCC2)c1,-6%,-10%,?,4%,?,84
COc1ccc(CCN2CC(C(=O)NCC(=O)Nc3ccc(F)c(F)c3)CC2=O)cc1OC (stereo unspecified),-15%,27%,2%,0%,3%,22

# Assay outcomes from PubChem BioAssay.
